Assay results: PubChem BioAssay (Tox21)
A number with no mark means an inactive call. Inconclusive results are not listed. A call without a number means that no potency is given here. Calls of active or inactive are those of the source. Unless noted, calls come from the whole dose curve; as a rule, active = well fitted curve in the direction sought with a large enough effect in the repeat runs; inconclusive = weak or mixed curves; inactive = no such curve, though single readings can be large; an effect the other way counts as inactive or inconclusive.

How the values were obtained:
[1] = qHTS assay to identify small molecule antagonists of the estrogen receptor beta (ER-beta) signaling pathway - cell viability counter screen (AID 1259382);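 note: HEK293T cells carrying ER-beta-UAS-bla reporter stimulated with estradiol; series mostly up to about 92 µM; nearly all actives have a fitted effect of over 55% in size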
Outline: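 Cytotoxicity counter screen multiplexed with the beta-lactamase antagonist assay: GripTite HEK293T ER-beta-bla cells were treated 16 hr with test chemicals in the presence of 1nM 17-beta-estradiol, and viability was measured by CellTiter-Glo.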

[2] = biological target: Estrogen receptor (Homo sapiens) (UniProt P03372); test: qHTS assay to identify small molecule agonists of the estrogen receptor alpha (ER-alpha) signaling pathway in the presence of an antagonist (AID 1259383; calls by dose curve; note: top concentration of the series differs between compounds; nearly all actives have a fitted effect of over 15% in size)
Outline: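 Agonist-mode confirmation in the presence of the ER antagonist ICI-182,780 at 10.0nM final. Breast-derived VM7Luc4E2 reporter cells were exposed to compounds for 22hr, and ERE-driven luciferase was quantified by luminescence.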

[3] = qHTS assay to identify small molecule agonists or antagonists of the thyroid stimulating hormone receptor (TSHR) signaling pathway - wild type cell line counter screen (AID 1259384; calls by dose curve)
Outline: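 Wild-type HEK293 cells were plated 18 h at 37 C/5% CO2, pin-dosed with compound plus Ro20-1724 medium, held 30 min at room temperature, then given cAMP-d2 and anti-cAMP-cryptate; fluorescence was read after 1 h. Fifteen concentrations, triplicate.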

[4] = biological target: Thyrotropin receptor (Homo sapiens) (UniProt P16473); test: qHTS assay to identify small molecule antagonists of the thyroid stimulating hormone receptor (TSHR) signaling pathway (AID 1259385; calls by dose curve; note: nearly all actives have a fitted effect of over 20% in size)
Outline: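 TSHR-HEK293 cells were plated and held 18 h at 37C/5% CO2, then given compound plus Ro20-1724 and stimulated with TSH at 1.5 ng/mL final. After 30 min at room temperature, cAMP was detected with cAMP-d2/anti-cAMP-cryptate (1 h) by fluorescence.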

[5] = qHTS assay to identify small molecule agonists of the estrogen receptor alpha (ER-alpha) signaling pathway in the presence of an antagonist - cell viability counter screen (AID 1259386);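 note: series mostly up to about 92 µM; cells exposed to compounds for 22 h at 37 °C before the viability read; nearly all actives have a fitted effect of over 30% in size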
Outline: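 Cytotoxicity was measured in parallel with the ERE-luciferase agonist screen, in the same wells. The cells were VM7Luc4E2, which endogenously express ER-alpha, and treatment was with compounds plus 10.0nM ICI-182,780 for 22hr.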

[6] = biological target: Progesterone receptor (Homo sapiens) (UniProt P06401); test: qHTS assay to identify small molecule agonists of the progesterone receptor (PR) signaling pathway (AID 1346784; calls by dose curve; note: nearly all actives have a fitted effect of over 30% in size; note: potency is the fitted concentration of half-maximal effect)
Outline: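 Beta-lactamase reporter read-out: after 16 hr compound treatment at 37C and a further 2 hr at room temperature with LiveBLAzer B/G FRET substrate, fluorescence was measured in PR-UAS-bla HEK 293T cells grown in 2% charcoal-stripped serum.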

[7] = biological target: Progesterone receptor (Homo sapiens) (UniProt P06401); test: qHTS assay to identify small molecule antagonists of the progesterone receptor (PR) signaling pathway (AID 1346795; active = well fitted inhibition curve with a large enough effect in the signal ratio in the repeat runs, not every such curve was filed as active; the % refers to the signal ratio)
Outline: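 Read-out is fluorescence from the LiveBLAzer B/G FRET substrate, cleaved by a UAS-controlled beta-lactamase in PR-UAS-bla HEK293T cells after 16 hr exposure to compound plus 1 nM promegestone (final), followed by 2 hr at room temperature.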

[8] = qHTS assay to identify small molecule antagonists of the progesterone receptor (PR) signaling pathway - cell viability counter screen (AID 1346798);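 note: HEK293T PR-UAS-bla cells stimulated with the agonist R5020; series mostly up to about 92 µM; nearly all actives have a fitted effect of over 50% in size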
Outline: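 HEK293T PR-UAS-bla, 2% charcoal-stripped FBS; 4 hr pre-plate; cpd + R5020, 16 h 37C; LiveBLAzer read first; then CellTiter-Glo 30 min RT, luminescence.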

[9] = qHTS assay to identify small molecule agonists of the progesterone receptor (PR) signaling pathway - cell viability counter screen (AID 1346799; calls by dose curve; note: nearly all actives have a fitted effect of over 45% in size)
Outline: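 Luminescence from CellTiter-Glo, added after the beta-lactamase FRET read in the same wells, gave cytotoxicity in PR-UAS-bla HEK293T cells treated with compounds for 16 hr at 37C.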

[10] = qHTS assay to identify small molecule antagonists of the TGF-beta/Smad signaling pathway - cell viability counter screen (AID 1346824); note: nearly all actives have a fitted effect of over 50% in size
Outline: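 SBE-bla HEK 293T cells were plated overnight at 37 C, then given compounds in DMSO plus TGF-beta1 (added as 0.25 ng/mL solution) for 5 hr. After the bla read, CellTiter-Glo was added to the same wells and luminescence read after 30 min at room temperature.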

[11] = qHTS assay to identify small molecule agonists of the TGF-beta/Smad signaling pathway - cell viability counter screen (AID 1346829); note: top concentration of the series differs between compounds; nearly all actives have a fitted effect of over 45% in size
Outline: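 HEK 293T SBE-bla line, 5 hr compound exposure at 37 C, multiplexed CellTiter-Glo viability read by luminescence.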

[12] = qHTS assay to identify small molecule agonists of the TGF-beta/Smad signaling pathway (AID 1346859; active = well fitted activation curve with a large enough effect in the signal ratio in the repeat runs, not every such curve was filed as active; the % refers to the signal ratio; note: series mostly up to about 77 µM)
Outline: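 SBE-bla HEK 293T, 4,000 cells/well, plated o/n; cpd in DMSO, 5 hr, 37 C/5% CO2; B/G FRET substrate 2 hr RT; ex 405, em 460/530 nm.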

[13] = biological target: Thyrotropin-releasing hormone receptor (Homo sapiens) (UniProt P34981); test: qHTS assay to identify small molecule antagonists of the thyrotropin-releasing hormone receptor (TRHR) signaling pathway (AID 1346877; active = well fitted inhibition curve with a large enough effect in the repeat runs, not every such curve was filed as active; note: series mostly up to about 51 µM)
Outline: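 Antagonism is measured as suppression of the calcium response to 1 nM TRH in TRHR-HEK293 cells that have been dye-loaded for 2 h at 37 °C after overnight plating. Each compound is tested at 15 concentrations in triplicate.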

[14] = biological target: Thyrotropin-releasing hormone receptor (Homo sapiens) (UniProt P34981); test: qHTS assay to identify small molecule agonists of the thyrotropin-releasing hormone receptor (TRHR) signaling pathway (AID 1346891; calls by dose curve; note: series mostly up to about 58 µM)
Outline: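 Intracellular calcium rise, read as fluorescence every second for 3 min, served as the agonist signal in dye-loaded HEK293 cells expressing TRHR; each compound ran at 15 concentrations in triplicate.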

[15] = Human pregnane X receptor (PXR) small molecule agonists, qHTS cell viability counter screen (AID 1346977); note: nearly all actives have a fitted effect of over 50% in size
Outline: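 PXR-Luc HepG2, 2,000 cells/well, 5% charcoal-stripped FBS; 5hr settle; cpd 24hr, 37C/5% CO2; CellTiter-Fluor at 23hr, read 1hr later (fluorescence).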

[16] = Caspase-3/7 induction in HepG2 cells by small molecules, qHTS assay (AID 1346978); note: nearly all actives have a fitted effect of over 15% in size
Outline: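 Wild-type HepG2 cells (2,000/well) were settled 5 h at 37 C, 5% CO2, then exposed to compounds in DMSO for 17 h. Caspase-3/7 activity was read by luminescence 30 min after adding Caspase-Glo 3/7 reagent at room temperature.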

[17] = Caspase-3/7 induction in CHO-K1 cells by small molecules, qHTS cell viability counter screen (AID 1346979); note: nearly all actives have a fitted effect of over 35% in size
Outline: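 Cells (CHO-K1, wild type) are plated at 1,500 per well and incubated 5hr. Test compounds in DMSO are then pinned in, followed by 16hr at 37C and 5% CO2. Viability is read by CellTiter-Fluor fluorescence after 1hr.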

[18] = Caspase-3/7 induction in CHO-K1 cells by small molecules, qHTS assay (AID 1346980); note: nearly all actives have a fitted effect of over 15% in size
Outline: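 Wild-type cells were seeded at 1,500 per well and settled 5 hr at 37 C, 5% CO2, then exposed to DMSO-dissolved compounds for 17 hr. Caspase-Glo 3/7 reagent was added, and luminescence was read after 30min at room temperature.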

[19] = Caspase-3/7 induction in HepG2 cells by small molecules, qHTS cell viability counter screen (AID 1346981); note: series mostly up to about 92 µM; nearly all actives have a fitted effect of over 30% in size
Outline: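 Cell viability is measured as a cytotoxicity counter screen alongside the Caspase-Glo 3/7 readout in identical wells. Wild-type HepG2 cells are treated with test compounds for 16 hr at 37 C before CellTiter-Fluor addition and a 1-hr incubation.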

[20] = biological target: Androgen receptor (Homo sapiens) (UniProt P10275); test: qHTS assay to identify small molecule agonists of the androgen receptor (AR) signaling pathway in the presence of an antagonist (AID 1259381; calls by dose curve; note: nearly all actives have a fitted effect of over 15% in size)
Outline: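 Agonist-mode confirmation screen: human MDA-kb2 cells stably expressing luciferase under an MMTV promoter bearing AR and GR response elements, co-treated with 3.0uM nilutamide (final). Luminescence measured after 16hr compound incubation.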

Chain of Thyrotropin-releasing hormone receptor (Homo sapiens) (P34981 whole entry, looked up): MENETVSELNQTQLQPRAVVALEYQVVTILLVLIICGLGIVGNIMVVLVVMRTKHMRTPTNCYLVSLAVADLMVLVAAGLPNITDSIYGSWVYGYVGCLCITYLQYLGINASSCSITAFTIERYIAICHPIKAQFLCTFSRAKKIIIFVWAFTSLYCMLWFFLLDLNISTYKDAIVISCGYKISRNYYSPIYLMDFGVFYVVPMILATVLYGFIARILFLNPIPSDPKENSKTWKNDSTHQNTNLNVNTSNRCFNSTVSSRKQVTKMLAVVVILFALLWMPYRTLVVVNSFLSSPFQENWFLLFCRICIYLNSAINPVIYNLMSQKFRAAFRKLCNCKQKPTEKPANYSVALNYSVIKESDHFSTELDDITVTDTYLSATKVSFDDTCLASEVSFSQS
Chain of Progesterone receptor (Homo sapiens) (P06401 whole entry, looked up): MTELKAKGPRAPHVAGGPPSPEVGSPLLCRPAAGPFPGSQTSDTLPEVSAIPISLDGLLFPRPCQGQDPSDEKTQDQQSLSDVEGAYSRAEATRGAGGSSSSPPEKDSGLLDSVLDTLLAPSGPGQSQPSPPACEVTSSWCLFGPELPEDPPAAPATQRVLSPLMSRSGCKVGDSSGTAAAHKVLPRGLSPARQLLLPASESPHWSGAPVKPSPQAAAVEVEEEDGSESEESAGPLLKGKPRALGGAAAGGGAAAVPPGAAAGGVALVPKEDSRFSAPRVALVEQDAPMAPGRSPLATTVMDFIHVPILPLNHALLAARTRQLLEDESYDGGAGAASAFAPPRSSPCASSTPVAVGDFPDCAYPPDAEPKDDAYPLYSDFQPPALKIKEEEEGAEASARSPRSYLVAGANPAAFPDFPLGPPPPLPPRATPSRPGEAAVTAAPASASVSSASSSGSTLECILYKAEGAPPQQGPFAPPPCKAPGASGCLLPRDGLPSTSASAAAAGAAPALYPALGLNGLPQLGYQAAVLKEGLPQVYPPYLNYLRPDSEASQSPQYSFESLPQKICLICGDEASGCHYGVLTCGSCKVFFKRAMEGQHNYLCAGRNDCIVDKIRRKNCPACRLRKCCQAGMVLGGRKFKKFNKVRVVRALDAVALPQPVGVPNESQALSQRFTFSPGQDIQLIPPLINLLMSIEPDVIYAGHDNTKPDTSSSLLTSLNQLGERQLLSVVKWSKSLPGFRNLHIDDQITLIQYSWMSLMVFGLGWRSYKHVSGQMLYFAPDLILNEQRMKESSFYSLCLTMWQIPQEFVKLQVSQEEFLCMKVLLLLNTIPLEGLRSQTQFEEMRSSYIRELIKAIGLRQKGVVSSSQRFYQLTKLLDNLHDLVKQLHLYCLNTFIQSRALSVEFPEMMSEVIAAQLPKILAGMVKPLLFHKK
Chain of Estrogen receptor (Homo sapiens) (P03372 whole entry, looked up): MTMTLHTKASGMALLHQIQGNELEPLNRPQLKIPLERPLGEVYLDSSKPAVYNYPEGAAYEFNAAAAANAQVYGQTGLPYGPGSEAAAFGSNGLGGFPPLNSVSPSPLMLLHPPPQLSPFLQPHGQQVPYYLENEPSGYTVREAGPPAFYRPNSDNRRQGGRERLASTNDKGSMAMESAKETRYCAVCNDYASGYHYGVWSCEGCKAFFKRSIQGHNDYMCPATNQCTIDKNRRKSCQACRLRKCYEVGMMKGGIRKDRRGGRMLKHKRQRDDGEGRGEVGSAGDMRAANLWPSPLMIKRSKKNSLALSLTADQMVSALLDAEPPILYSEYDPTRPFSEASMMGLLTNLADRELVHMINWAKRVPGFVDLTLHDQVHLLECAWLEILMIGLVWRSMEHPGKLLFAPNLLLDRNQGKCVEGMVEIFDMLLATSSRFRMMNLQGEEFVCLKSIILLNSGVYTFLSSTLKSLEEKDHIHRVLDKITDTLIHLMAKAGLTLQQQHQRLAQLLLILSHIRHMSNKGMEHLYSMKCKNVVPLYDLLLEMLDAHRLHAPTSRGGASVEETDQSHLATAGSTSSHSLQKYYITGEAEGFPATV
Chain of Thyrotropin receptor (Homo sapiens) (P16473 whole entry, looked up): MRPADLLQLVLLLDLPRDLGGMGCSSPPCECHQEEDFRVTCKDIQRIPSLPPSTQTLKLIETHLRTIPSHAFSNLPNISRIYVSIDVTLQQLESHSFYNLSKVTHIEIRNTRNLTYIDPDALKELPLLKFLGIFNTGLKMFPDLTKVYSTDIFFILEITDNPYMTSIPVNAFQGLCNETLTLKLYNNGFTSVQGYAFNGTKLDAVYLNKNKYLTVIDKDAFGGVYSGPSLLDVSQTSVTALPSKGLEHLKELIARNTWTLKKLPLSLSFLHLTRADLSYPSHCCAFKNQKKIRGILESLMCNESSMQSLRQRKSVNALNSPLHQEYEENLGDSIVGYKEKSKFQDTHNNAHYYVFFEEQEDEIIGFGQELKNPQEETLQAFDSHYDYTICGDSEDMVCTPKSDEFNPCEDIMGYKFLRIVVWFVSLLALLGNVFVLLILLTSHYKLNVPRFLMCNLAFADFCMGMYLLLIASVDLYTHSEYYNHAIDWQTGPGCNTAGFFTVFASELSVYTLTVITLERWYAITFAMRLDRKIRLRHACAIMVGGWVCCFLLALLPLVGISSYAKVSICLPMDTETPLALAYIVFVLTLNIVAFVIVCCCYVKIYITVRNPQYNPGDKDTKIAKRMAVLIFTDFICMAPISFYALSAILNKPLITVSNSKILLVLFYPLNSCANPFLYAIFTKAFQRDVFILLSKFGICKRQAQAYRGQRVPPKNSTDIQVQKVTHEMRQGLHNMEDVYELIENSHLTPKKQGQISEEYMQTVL
Chain of Androgen receptor (Homo sapiens) (P10275 whole entry, looked up): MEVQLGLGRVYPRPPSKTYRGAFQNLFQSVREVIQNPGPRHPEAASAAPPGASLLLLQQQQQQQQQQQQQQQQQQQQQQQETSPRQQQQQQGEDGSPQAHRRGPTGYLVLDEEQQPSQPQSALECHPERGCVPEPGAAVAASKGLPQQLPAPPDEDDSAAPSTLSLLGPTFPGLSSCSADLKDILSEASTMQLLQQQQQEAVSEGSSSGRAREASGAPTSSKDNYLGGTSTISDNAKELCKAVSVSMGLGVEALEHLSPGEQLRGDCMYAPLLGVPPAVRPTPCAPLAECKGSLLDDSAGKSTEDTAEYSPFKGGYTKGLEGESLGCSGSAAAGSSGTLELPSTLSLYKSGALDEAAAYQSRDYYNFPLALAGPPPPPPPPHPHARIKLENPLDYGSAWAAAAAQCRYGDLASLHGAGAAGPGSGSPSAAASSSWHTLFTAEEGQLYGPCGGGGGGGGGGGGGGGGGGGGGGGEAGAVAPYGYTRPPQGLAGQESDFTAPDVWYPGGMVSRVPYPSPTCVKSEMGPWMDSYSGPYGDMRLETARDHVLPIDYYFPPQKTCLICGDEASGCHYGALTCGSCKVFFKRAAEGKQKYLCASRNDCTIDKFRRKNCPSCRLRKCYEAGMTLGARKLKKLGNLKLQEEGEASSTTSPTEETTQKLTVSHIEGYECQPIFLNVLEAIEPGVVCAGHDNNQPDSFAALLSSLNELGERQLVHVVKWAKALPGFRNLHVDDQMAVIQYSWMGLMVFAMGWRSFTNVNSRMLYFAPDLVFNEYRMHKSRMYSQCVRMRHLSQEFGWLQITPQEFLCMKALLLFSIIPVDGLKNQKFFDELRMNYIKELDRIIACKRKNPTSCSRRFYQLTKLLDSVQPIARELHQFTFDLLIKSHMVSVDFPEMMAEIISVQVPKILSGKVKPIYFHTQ

| Structure (SMILES) | outcome [1] | outcome [2] | outcome [3] | outcome [4] | Potency [5] | Potency [6] | Potency [7] | Potency [8] | Potency [9] | outcome [10] | outcome [11] | outcome [12] | outcome [13] | outcome [14] | Potency [15] | outcome [16] | Potency [17] | outcome [18] | Potency [19] | outcome [20] |
| --- | --- | --- | --- | --- | --- | --- | --- | --- | --- | --- | --- | --- | --- | --- | --- | --- | --- | --- | --- | --- |
| O=C(O)c1c(Cl)ccc(Cl)c1Cl | inactive | inactive | inactive | inactive | inactive | inactive | inactive | inactive | inactive | inactive | inactive | inactive | inactive | inactive | inactive | inactive | inactive | inactive | inactive | – |
| O=S(=O)(O)CCO | inactive | inactive | inactive | inactive | inactive | 49.2 µM (active) | inactive | inactive | inactive | inactive | inactive | inactive | inactive | inactive | inactive | inactive | inactive | inactive | inactive | – |
| O=c1[nH]c(=O)c2ccccc2o1 | – | – | inactive | inactive | inactive | inactive | inactive | inactive | – | inactive | inactive | inactive | – | – | inactive | inactive | inactive | inactive | – | inactive |
| Cc1nc([N+](=O)[O-])cn1-c1ccc([N+](=O)[O-])cc1 | inactive | inactive | inactive | inactive | inactive | inactive | inactive | – | inactive | inactive | inactive | inactive | inactive | inactive | inactive | inactive | inactive | inactive | inactive | – |
| CO[Si](CCCS)(OC)OC | inactive | inactive | inactive | inactive | inactive | inactive | inactive | inactive | – | inactive | inactive | inactive | – | – | inactive | inactive | inactive | inactive | inactive | – |
| CCCCCCCCOC(C)=O | inactive | inactive | inactive | inactive | inactive | inactive | inactive | inactive | – | inactive | inactive | inactive | – | – | inactive | inactive | inactive | inactive | inactive | – |
| COc1ccc(NS(=O)(=O)c2ccc(N)cc2)nn1 | inactive | inactive | inactive | inactive | inactive | inactive | inactive | inactive | inactive | inactive | inactive | inactive | inactive | inactive | inactive | inactive | inactive | inactive | – | – |
| CC(C)CCCC(C)CC=O (configuration not stated) | inactive | inactive | inactive | inactive | inactive | inactive | inactive | inactive | inactive | inactive | inactive | inactive | inactive | – | inactive | inactive | – | inactive | inactive | – |
